Experimental data as given in PubChem BioAssay (NCI).
This is part of a sample that, as a whole, favours compounds with a hit. Of some 79,000 tested, about 15% had one in any assay. Calls of active or inactive are those of the source. Rule as the data show it: active = growth inhibition above about 70%; inactive = the rest.

What was measured:
[1] = NCI Yeast Anticancer Drug Screen. Data for the rad52 strain (AID 147);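 also: 0% = growth of vehicle-treated control cultures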; settings: S. cerevisiae rad52 mutant growth inhibition, hits give high values
In short: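 Read-out: growth inhibition versus vehicle-treated controls. Cells were a DNA repair-deficient yeast strain treated with compounds.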

[2] = NCI Yeast Anticancer Drug Screen. Data for the wt1 strain (AID 149);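 also: 0% = growth of vehicle-treated wt1 cultures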; settings: S. cerevisiae wt1 strain (SPY 50644) growth inhibition, hits give high values
In short: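 wt1 yeast, compound-treated; % growth inhibition vs vehicle control.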

[3] = NCI Yeast Anticancer Drug Screen. Data for the rad50EPP+ strain (AID 151);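 also: 0% = growth of vehicle-treated control cultures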; settings: S. cerevisiae rad50 mutant strain, hits give high values
In short: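 Growth inhibition read against vehicle controls in rad50EPP+ yeast, a strain altered in DNA damage repair, after compound exposure.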

[4] = NCI Yeast Anticancer Drug Screen. Data for the mgt1 strain (AID 153); settings: S. cerevisiae mgt1 mutant growth inhibition, hits give high values
In short: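 mgt1 yeast grown with test compound; read-out is growth inhibition versus vehicle-treated cultures.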

[5] = NCI Yeast Anticancer Drug Screen. Data for the rad50 strain (AID 155);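 also: 0% = growth of vehicle-only cultures of the same strain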; settings: S. cerevisiae rad50 strain growth inhibition, hits give high values
In short: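 Genetically altered yeast (DNA repair pathway); compound treatment; growth inhibition vs vehicle ctrl.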

[6] = NCI Yeast Anticancer Drug Screen. Data for the mec2-1 strain (AID 157); settings: S. cerevisiae mec2-1 strain, hits give high values
In short: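 Yeast mec2-1 mutant treated with compound. Readout: growth inhibition vs vehicle controls.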

[7] = NCI Yeast Anticancer Drug Screen. Data for the rad14 strain (AID 159);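 also: 0% = growth of vehicle-treated control cultures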; settings: S. cerevisiae rad14 strain growth inhibition, hits give high values
In short: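 Test compounds were applied to a repair-deficient yeast strain. Its growth was then compared with that of cultures given vehicle alone, and inhibition was expressed relative to those controls.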

[8] = NCI Yeast Anticancer Drug Screen. Data for the sgs1 mgt1 strain (AID 161);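 also: 0% = growth of cultures given vehicle only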; settings: S. cerevisiae sgs1 mgt1 strain, hits give high values
In short: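 Genetically altered yeast, compound exposure, growth inhibition relative to vehicle.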

[9] = NCI Yeast Anticancer Drug Screen. Data for the CLN2oe strain (AID 163);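 also: 0% = growth of vehicle-only control cultures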; settings: S. cerevisiae CLN2oe strain, hits give high values
In short: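 Read-out: yeast growth inhibition, expressed relative to vehicle-only controls. The strain bears an engineered cell-cycle alteration.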

[10] = NCI Yeast Anticancer Drug Screen. Data for the bub3 strain (AID 167); settings: S. cerevisiae bub3 mutant strain, hits give high values
In short: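 Yeast carrying a defined mutation is treated with each compound, and growth is compared with that of vehicle-exposed cells to give inhibition.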

[11] = NCI Yeast Anticancer Drug Screen. Data for the wt2 strain (AID 169);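 also: 0% = growth of vehicle-treated yeast cultures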; settings: S. cerevisiae wt2 strain growth inhibition, hits give high values
In short: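 Read-out: growth inhibition versus vehicle-treated control cultures after compound exposure of the yeast strain.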

[12] = NCI Yeast Anticancer Drug Screen. Data for the mlh1 strain (AID 171);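 also: 0% = growth of vehicle-treated control cultures of the same strain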; settings: S. cerevisiae mlh1 strain growth inhibition, hits give high values
In short: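 Read-out: growth inhibition versus vehicle controls. Strain: engineered yeast with a defined DNA repair or cell cycle defect, compound-treated.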

[13] = NCI Yeast Anticancer Drug Screen. Data for the sgs1 strain (AID 173);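 also: 0% = growth of vehicle-only control cultures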; settings: S. cerevisiae sgs1 mutant, hits give high values
In short: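 Read-out: yeast growth inhibition relative to vehicle controls, following compound exposure of a strain with a defined DNA repair/cell cycle alteration.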

[14] = NCI Yeast Anticancer Drug Screen. Data for the mlh1 rad18 strain (AID 175); settings: S. cerevisiae mlh1 rad18 strain growth inhibition, hits give high values
In short: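 Yeast w/ defined DNA-repair lesions; compound exposure; growth vs vehicle controls → % inhibition.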

[15] = NCI Yeast Anticancer Drug Screen. Data for the rad18 strain (AID 177); settings: S. cerevisiae rad18 mutant growth inhibition, hits give high values
In short: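 Readout: growth inhibition vs vehicle controls. Cells: genetically altered yeast strain, DNA repair defect.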

[16] = at 5.0 µM (retest, dose inferred, filed as 0.5)
[17] = at 50.0 µM (retest, dose inferred, filed as 5.0)

Measured: growth inhibition

Fc1ccc(Nc2ccc3ccccc3c2)cc1
inactive: [1]; at 1.2 µM -1% | [1]; at 3.7 µM -2% | [1]; at 11.0 µM -3% | [1]; at 33.0 µM 17% | [2]; at 1.2 µM -1% | [2]; at 3.7 µM 0% | [2]; at 11.0 µM -2% | [2]; at 33.0 µM 21% | [2]; at 100.0 µM 41% | [3]; at 1.2 µM -3% | [3]; at 3.7 µM -3% | [3]; at 11.0 µM -1% | [3]; at 33.0 µM 4% | [3]; at 100.0 µM 7% | [4]; at 1.2 µM -2% | [4]; at 3.7 µM -1% | [4]; at 11.0 µM -2% | [4]; at 33.0 µM 54% | [5]; at 1.2 µM -6% | [5]; at 3.7 µM -48% | [5]; [16] -1% | [5]; at 11.0 µM 8% | [5]; at 33.0 µM 4% | [5]; [17] 64% | [6]; at 1.2 µM -1% | [6]; at 3.7 µM 0% | [6]; [16] -2% | [6]; at 11.0 µM -3% | [6]; at 33.0 µM 25% | [7]; at 1.2 µM -1% | [7]; at 3.7 µM 2% | [7]; at 11.0 µM 2% | [7]; at 33.0 µM 55% | [8]; [16] -4% | [9]; at 1.2 µM 2% | [9]; at 3.7 µM -2% | [9]; at 11.0 µM -1% | [9]; at 33.0 µM -11% | [9]; at 100.0 µM 44% | [10]; at 1.2 µM 0% | [10]; at 3.7 µM -7% | [10]; [16] 0% | [10]; at 11.0 µM -6% | [10]; at 33.0 µM -9% | [10]; [17] 12% | [11]; at 1.2 µM -1% | [11]; at 3.7 µM 8% | [11]; at 11.0 µM -1% | [11]; at 33.0 µM 44% | [12]; at 1.2 µM 0% | [12]; at 3.7 µM 0% | [12]; at 11.0 µM -2% | [12]; at 33.0 µM 44% | [13]; at 1.2 µM -2% | [13]; at 3.7 µM 0% | [13]; at 11.0 µM 2% | [13]; at 33.0 µM 63% | [14]; [16] -3% | [14]; [17] 69% | [15]; at 1.2 µM 0% | [15]; at 3.7 µM 1% | [15]; at 11.0 µM 0% | [15]; at 33.0 µM -1%
active: [1]; at 100.0 µM 78% | [4]; at 100.0 µM 94% | [5]; at 50.0 µM 91% | [5]; at 100.0 µM 89% | [6]; [17] 84% | [6]; at 50.0 µM 90.2% | [6]; at 100.0 µM 93% | [7]; at 100.0 µM 97% | [8]; [17] 86% | [8]; at 50.0 µM 91.2% | [10]; at 50.0 µM 92.8% | [10]; at 100.0 µM 88% | [11]; at 100.0 µM 91% | [12]; at 100.0 µM 90% | [13]; at 100.0 µM 95% | [14]; at 50.0 µM 93.5% | [15]; at 100.0 µM 91%
